Reference: PubChem BioAssay AID1159580 (chemical genetic matrix, 2015)
Several values for one entry are separate records, joined by “and”; a condition that tells them apart may be missing. Equal values may be shown once. Out of some 5,500 compounds screened, about 2,000 (36%) were called active. Inconclusive results (about 18%) are left out. Rule as the data show it: active = normalized growth mostly below about 0.91 (no sharp cut-off); inconclusive = no clear call, values can overlap the other calls; inactive = mostly above about 0.92. The list shows a part of the results.

Experiment: chemical genetic growth profiling, strain panel (AID 1159580);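 also: tested at 20 µM; growth read once vehicle control cultures reached saturation at 30 °C; 1 = growth at the plate median or of vehicle wells; lower values mean less growth of the strain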
Settings: S. cerevisiae deletion strains, growth OD

Measured: normalized growth

CC1(C)S[C@@H]2[C@H](NC(=O)[C@@H](N)c3ccc(O)cc3)C(=O)N2[C@H]1C(=O)O
inactive: locus YAL013W, strain DEP1, hits give low values 1.01 | locus YAL021C, strain ccr4, hits give low values 0.97 | locus YAL026C, strain drs2, hits give low values 0.976 | locus YAL030W, strain snc1, hits give low values 0.999 | locus YBL061C, strain skt5, hits give low values 1.01 | locus YBR009C, strain hhf1, hits give low values 0.951 | locus YBR021W, strain FUR4, hits give low values 1 | locus YBR023C, strain chs3, hits give low values 0.996 | locus YBR171W, strain sec66, hits give low values 0.987 | locus YBR229C, strain ROT2, hits give low values 1 | locus YBR231C, strain swc5, hits give low values 1 | locus YBR279W, strain paf1, hits give low values 0.99 | locus YCL011C, strain gbp2, hits give low values 0.988 | locus YCL016C, strain dcc1, hits give low values 0.992 | locus YCL029C, strain bik1, hits give low values 1.01 | locus YCL069W, strain vba3, hits give low values 0.989 | locus YCR088W, strain abp1, hits give low values 0.983 | locus YDL005C, strain med2, hits give low values 0.993 | locus YDL035C, strain GPR1, hits give low values 1.02 | locus YDL040C, strain nat1, hits give low values 0.995 | locus YDL074C, strain BRE1, hits give low values 1.01 | locus YDL101C, strain DUN1, hits give low values 1.01 | locus YDL185W, strain tfp1, hits give low values 0.997 | locus YDL192W, strain arf1, hits give low values 1 | locus YDR001C, strain nth1, hits give low values 0.964 | locus YDR069C, strain doa4, hits give low values 1.01 | locus YDR101C, strain arx1, hits give low values 1 | locus YDR137W, strain rgp1, hits give low values 0.938 | locus YDR159W, strain sac3, hits give low values 0.991 | locus YDR162C, strain NBP2, hits give low values 1.03 | locus YDR195W, strain ref2 0.98 | locus YDR297W, strain sur2, hits give low values 0.998 | locus YDR318W, strain mcm21, hits give low values 0.998 | locus YDR334W, strain swr1, hits give low values 0.982 | locus YDR335W, strain msn5, hits give low values 0.996 | locus YDR388W, hits give low values 1.01 | locus YDR392W, strain spt3, hits give low values 0.936 | locus YDR502C, strain sam2, hits give low values 0.999 | locus YEL003W, strain gim4, hits give low values 0.991 | locus YEL037C, strain rad23, hits give low values 0.983 | locus YEL061C, strain CIN8 (second series), hits give low values 0.988 | locus YEL061C, strain CIN8, hits give low values 1.01 | locus YER015W, strain faa2, hits give low values 0.998 | locus YER016W, strain bim1, hits give low values 0.967 | locus YER110C, hits give low values 1.01 | locus YER111C, strain swi4, hits give low values 0.98 | locus YER155C, strain BEM2 (second series), hits give low values 0.996 | locus YER155C, strain BEM2, hits give low values 1 | locus YER167W, strain BCK2, hits give low values 1.01 | locus YFR010W, strain ubp6, hits give low values 0.987 | locus YGL078C, strain dbp3, hits give low values 1 | locus YGL086W, strain mad1, hits give low values 0.994 | locus YGL167C, strain pmr1, hits give low values 1.01 | locus YGL173C, strain kem1, hits give low values 1.02 | locus YGL227W, strain vid30, hits give low values 1 | locus YGL240W, strain doc1, hits give low values 1.02 | locus YGL248W, strain PDE1, hits give low values 1.02 | locus YGL253W, strain hxk2, hits give low values 0.99 | locus YGR078C, strain PAC10, hits give low values 1 | locus YGR135W, strain pre9, hits give low values 0.986 | locus YGR252W, strain gcn5, hits give low values 0.954 | locus YHR013C, strain ard1, hits give low values 1.03 | locus YHR027C, strain rpn1, hits give low values 0.989 | locus YHR030C, strain SLT2, hits give low values 1.01 and 1.03 | locus YHR079C, strain IRE1 (second series), hits give low values 0.996 | locus YHR079C, strain IRE1, hits give low values 1.06 | locus YHR094C, strain hxt1, hits give low values 1 | locus YHR129C, strain ARP1, hits give low values 1.01 | locus YHR142W, strain chs7, hits give low values 0.982 | locus YHR200W, strain rpn10, hits give low values 0.995 | locus YIL066C, strain RNR3, hits give low values 1.03 | locus YIL073C, strain SPO22, hits give low values 1.04 | locus YIL125W, strain kgd1, hits give low values 1 | locus YIR030C, strain dcg1, hits give low values 1 | locus YJL092W, strain hpr5, hits give low values 0.991 | locus YJL095W, strain BCK1 (second series), hits give low values 0.983 | locus YJL095W, strain BCK1, hits give low values 1.02 and 1.06 | locus YJL115W, strain asf1, hits give low values 0.979 | locus YJL129C, strain trk1, hits give low values 1 | locus YJL134W, strain LCB3, hits give low values 1.01 | locus YJL154C, strain vps35, hits give low values 0.991 | locus YJL164C, strain tpk1, hits give low values 0.995 | locus YJL166W, strain qcr8, hits give low values 1.02 | locus YJL168C, strain set2, hits give low values 0.997 | locus YJL187C, strain SWE1 (second series), hits give low values 1.01 | locus YJL187C, strain SWE1, hits give low values 0.998 | locus YJR043C, strain POL32, hits give low values 1.01 | locus YJR066W, strain TOR1, hits give low values 1.01 | locus YJR075W, strain HOC1, hits give low values 1.02 | locus YKL009W, strain mrt4, hits give low values 1.02 | locus YKL068W, hits give low values 1 | locus YKL085W, strain MDH1 (second series), hits give low values 1.01 | locus YKL085W, strain MDH1, hits give low values 1.01 | locus YKL160W, strain elf1, hits give low values 1.01 | locus YKR001C, strain vps1, hits give low values 0.982 | locus YKR026C, strain gcn3, hits give low values 1.07 | locus YKR091W, strain srl3, hits give low values 1 | locus YLL001W, strain dnm1, hits give low values 1.02 | locus YLL026W, hits give low values 0.992 | locus YLL041C, strain sdh2, hits give low values 0.999 | locus YLR027C, strain aat2, hits give low values 0.993 | locus YLR039C, strain RIC1, hits give low values 1 | locus YLR058C, strain SHM2, hits give low values 1.01 | locus YLR102C, strain apc9, hits give low values 0.997 | locus YLR113W, strain HOG1, hits give low values 1.04 | locus YLR221C, strain rsa3, hits give low values 0.991 | locus YLR258W, strain gsy2, hits give low values 0.991 | locus YLR262C, strain YPT6 (second series), hits give low values 0.975 | locus YLR262C, strain YPT6, hits give low values 1.09 | locus YLR268W, strain sec22, hits give low values 1.01 | locus YLR320W, strain mms22, hits give low values 0.987 | locus YLR330W, strain CHS5, hits give low values 1.01 | locus YLR342W, strain FKS1 (second series), hits give low values 0.974 | locus YLR342W, strain FKS1, hits give low values 1.01 | locus YLR357W, strain rsc2, hits give low values 1.02 | locus YLR370C, strain arc18, hits give low values 0.999 | locus YLR371W, strain rom2, hits give low values 0.991 | locus YLR384C, strain iki3, hits give low values 0.989 | locus YLR418C, strain cdc73, hits give low values 0.994 | locus YML016C, strain PPZ1, hits give low values 1.01 | locus YML032C, strain rad52, hits give low values 1.01 | locus YML120C, strain ndi1, hits give low values 0.997 | locus YML124C, strain tub3, hits give low values 0.985 | locus YMR058W, strain fet3, hits give low values 0.995 | locus YMR078C, strain ctf18, hits give low values 0.994 | locus YMR125W, strain sto1, hits give low values 0.998 | locus YMR129W, hits give low values 0.988 | locus YMR205C, strain PFK2, hits give low values 1 | locus YMR223W, strain ubp8, hits give low values 0.997 | locus YMR231W, strain pep5, hits give low values 1 | locus YMR263W, strain SAP30, hits give low values 1 | locus YMR307W, strain GAS1, hits give low values 0.969 | locus YNL067W, strain RPL9B, hits give low values 1.01 | locus YNL071W, strain lat1, hits give low values 0.984 | locus YNL153C, strain GIM3, hits give low values 1 | locus YNL183C, strain NPR1, hits give low values 1 | locus YNL209W, strain ssb2, hits give low values 0.995 | locus YNL233W, strain BNI4, hits give low values 1.02 | locus YNL248C, strain rpa49, hits give low values 1.03 | locus YNL250W, strain rad50, hits give low values 1 | locus YNL271C, strain bni1, hits give low values 1 | locus YNL298W, strain CLA4, hits give low values 0.984 | locus YNL307C, strain MCK1, hits give low values 1.03 | locus YNL322C, strain KRE1 (second series), hits give low values 1 | locus YNL322C, strain KRE1, hits give low values 1.01 | locus YNR049C, strain mso1, hits give low values 0.985 | locus YNR052C, strain pop2, hits give low values 0.999 | locus YOL012C, strain htz1 1.31 | locus YOL147C, strain pex11, hits give low values 1.01 | locus YOR001W, strain rrp6, hits give low values 0.997 | locus YOR061W, strain CKA2, hits give low values 1.02 | locus YOR069W, strain VPS5, hits give low values 1.01 | locus YOR070C, strain gyp1, hits give low values 0.999 | locus YOR080W, strain dia2, hits give low values 1.01 | locus YOR083W, strain WHI5, hits give low values 1.03 | locus YOR106W, strain vam3, hits give low values 1 | locus YOR136W, strain idh2, hits give low values 0.994 | locus YOR144C, strain elg1, hits give low values 0.991 | locus YOR184W, strain ser1, hits give low values 1.03 | locus YOR231W, strain MKK1, hits give low values 1.05 | locus YOR265W, strain rbl2, hits give low values 0.997 | locus YOR270C, strain vph1, hits give low values 0.962 | locus YOR290C, strain snf2, hits give low values 0.975 | locus YOR316C, strain cot1, hits give low values 0.999 | locus YPL051W, strain arl3, hits give low values 1.01 | locus YPL078C, strain atp4, hits give low values 1.01 | locus YPL106C, strain sse1, hits give low values 0.974 | locus YPL240C, strain hsp82, hits give low values 0.993 | locus YPL241C, strain CIN2, hits give low values 1.01 | locus YPL256C, strain CLN2, hits give low values 1.05 | locus YPR119W, strain clb2, hits give low values 1 | locus YPR141C, strain kar3, hits give low values 1.03 | locus YPR163C, strain tif3, hits give low values 1 | locus YPR167C, strain met16, hits give low values 0.998 | strain wtn01, hits give low values 0.976
